This is an account of results in PubChem BioAssay.

Active and inactive are the calls of the source. Unless noted, no rule for the calls is given here.

In experiment [1] the test system is Aerobactin synthetase IucA (Klebsiella pneumoniae). The experiment in a line: IucA aerobactin synthetase inhibitors, biochemical, Tocris library, absorbance (AID 1345561).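 Also: 100% = enzyme without compound and 0% = no enzyme.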 Conditions: purified IucA enzyme assay, absorbance (OD) read-out; stronger effect = lower value;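 tested at 8 µM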.
The nature of experiment [2]: sensitizers of A549 cells to miR-34 induction, primary screen, imaging, A549 dox-inducible miR-34, nuclei and caspase counts (AID 1347080;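 active = compounds whose cell count with miR-34 switched on is under 0.7 times the count with it off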). Conditions: A549 miR-34 inducible, Hoechst nuclei count, 48 h.
The nature of experiment [3]: viability rescue of complex I mutant cybrids, primary screen, cell-based, galactose medium, ATP luminescence (AID 1645843;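 active = z-score of at least 1.8 in each of two replicates, scored against plate mean and spread of sample wells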;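 also: positive z means more ATP and so rescue of galactose-driven cybrid death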). Conditions: complex I mutant cybrid cells, 72 h, stronger effect = higher value.
Setting [4] is: stronger effect = lower value, cell number ratio, induced over uninduced.
Where [5] appears, read: measured here: relative caspase fold change +Dox/-Dox.
[6] abbreviates: measured here: total cells with miR-34 induction, stronger effect = lower value.
The mark [7] stands for this setting: measured here: total cells without miR-34 induction.

Broadly, the remaining activity is the signal under treatment as a percentage of the control signal. In the case of `CCCc1c(OCCCOc2ccc(OCC(=O)O)cc2)ccc(CC=O)c1O`, the remaining activity in experiment [1] was 117% (inactive). For the same molecule, the fold change in experiment [2] (setting [4]) is 0.911 (inactive); in experiment [2] (setting [5]), 0.927. In addition, the results for the cell count in experiment [2] (setting [6]) and in experiment [2] (setting [7]) were 9560 and 10500, respectively. In addition, the z-score in experiment [3] is 1.5 (inactive).

On to `O=C1CC2(CCCC2)CC(=O)N1CCCCNCC1COc2ccccc2O1` (centres undefined), for which the remaining activity in experiment [1] is 102% (inactive). The fold change in experiment [2] (setting [4]) was 0.892 (inactive); in experiment [2] (setting [5]), 0.89. For the same molecule, the figures for the cell count in experiment [2] (setting [6]) and in experiment [2] (setting [7]) were 8660 and 9710, respectively. For the same molecule, the z-score in experiment [3] is -1.01 (inactive).

In the case of `COc1oc(=O)c2cc(N)ccc2c1Cl`, in experiment [1], the remaining activity is 95.9% (inactive). Also, the results for the fold change in experiment [2] (setting [4]) and in experiment [2] (setting [5]) were 0.989 (inactive) and 1.44, respectively. Besides, the cell count was 8640 in experiment [2] (setting [6]) and 8740 in experiment [2] (setting [7]). In addition, in experiment [3], the z-score was -0.37 (inactive).

Turning to `CC(C)NCCN(C(C)C)S(=O)(=O)c1ccc(Cl)cc1Cl`, the remaining activity in experiment [1] is 113% (inactive). Moreover, the fold change in experiment [2] (setting [4]) was 0.946 (inactive); in experiment [2] (setting [5]), 1.35. The cell count in experiment [2] (setting [6]) worked out at 9040; in experiment [2] (setting [7]) it was 9560. For the same molecule, the z-score in experiment [3] was -0.215 (inactive).

As to `COC(=O)[C@@H]1C2C[C@H]3c4[nH]c5ccccc5c4CCN3C[C@@H]2CC[C@@H]1O` (some centres undefined), in experiment [1], the remaining activity was 95.9% (inactive). The figures for the fold change in experiment [2] (setting [4]) and in experiment [2] (setting [5]) were 0.91 (inactive) and 2.92, respectively. Moreover, the results for the cell count in experiment [2] (setting [6]) and in experiment [2] (setting [7]) were 8430 and 9270, respectively. For the same molecule, the z-score in experiment [3] was 0.315 (inactive).

Consider `CCCCn1c(=O)c2[nH]c(C34CC5CC(CC3C5)C4)nc2n(CCCO)c1=O`, for which, in experiment [1], the remaining activity is 106% (inactive). Also, the fold change is 1.02 (inactive) in experiment [2] (setting [4]) and 1.81 in experiment [2] (setting [5]). The cell count in experiment [2] (setting [6]) was found to be 5180; in experiment [2] (setting [7]), 5060. In addition, the z-score in experiment [3] was 0.41 (inactive).

For `c1ccc(N2CCN(Cc3nc4ccccc4[nH]3)CC2)nc1`, the remaining activity in experiment [1] is 78.8% (inactive). Also, the fold change was 0.909 (inactive) in experiment [2] (setting [4]) and 2.02 in experiment [2] (setting [5]). Further, the cell count in experiment [2] (setting [6]) worked out at 8260; in experiment [2] (setting [7]), 9090. Also, in experiment [3], the z-score is 0.04 (inactive).

On to `O=C(NCCCCN1CCN(c2cccc(Cl)c2Cl)CC1)c1ccc2c(c1)Cc1ccccc1-2`, for which, in experiment [1], the remaining activity is 111% (inactive). Further, the fold change in experiment [2] (setting [4]) was 0.929 (inactive); in experiment [2] (setting [5]), 1.33. Moreover, the cell count in experiment [2] (setting [6]) stood at 8390; in experiment [2] (setting [7]), 9030. In experiment [3], the z-score is -0.17 (inactive).

Regarding `CO[C@@H]1[C@H](O)[C@@H](CO)O[C@H]1n1cnc2c(NC3CCCCC3)ncnc21`, the remaining activity in experiment [1] was 99.6% (inactive). Also, the figures for the fold change in experiment [2] (setting [4]) and in experiment [2] (setting [5]) were 0.954 (inactive) and 1.32, respectively. Also, the values for the cell count in experiment [2] (setting [6]) and in experiment [2] (setting [7]) were 8920 and 9350, respectively. In addition, in experiment [3], the z-score is 0.065 (inactive).

On to `Nc1c(S(=O)(=O)O)cc(Nc2cccc3ccccc23)c2c1C(=O)c1ccccc1C2=O`, for which, in experiment [1], the remaining activity was 109% (inactive). In addition, the fold change is 0.981 (inactive) in experiment [2] (setting [4]) and 1.43 in experiment [2] (setting [5]). For the same molecule, the cell count in experiment [2] (setting [6]) worked out at 9410; in experiment [2] (setting [7]), 9590. Also, in experiment [3], the z-score is 3.16 (active).

Take `N[C@@H](C(=O)O)c1ccc(O)c(C(=O)O)c1`: the remaining activity in experiment [1] was 100% (inactive). Moreover, the fold change in experiment [2] (setting [4]) was 0.932 (inactive); in experiment [2] (setting [5]) it was 0.807. For the same molecule, the cell count in experiment [2] (setting [6]) was determined as 8680; in experiment [2] (setting [7]), 9320. The z-score in experiment [3] was -0.18 (inactive).

As to `CS(=O)(=O)Nc1c(O)ccc2c1CCCC2C1=NCCN1` (centres undefined), in experiment [1], the remaining activity was 114% (inactive). The fold change in experiment [2] (setting [4]) is 1 (inactive); in experiment [2] (setting [5]), 0.792. Moreover, the cell count in experiment [2] (setting [6]) is 9080; in experiment [2] (setting [7]), 9050. Further, in experiment [3], the z-score is -0.21 (inactive).

`Cc1ccc(S(=O)(=O)NCc2ccccc2)cc1`: the remaining activity in experiment [1] was 121% (inactive). The fold change was 0.861 (inactive) in experiment [2] (setting [4]) and 0.767 in experiment [2] (setting [5]). Also, the cell count in experiment [2] (setting [6]) came to 8330; in experiment [2] (setting [7]), 9670. Also, the z-score in experiment [3] was -0.21 (inactive).

In the case of `C[C@@H]1C(=O)OC2[C@H](O)C34[C@H]5C[C@@H](C(C)(C)C)[C@]36[C@@H](OC(=O)[C@@H]6O)O[C@@]4(C(=O)O5)[C@]21O` (some centres undefined), the remaining activity in experiment [1] is 112% (inactive). Further, the figures for the fold change in experiment [2] (setting [4]) and in experiment [2] (setting [5]) were 0.923 (inactive) and 0.53, respectively. For the same molecule, the cell count was found to be 8430 in experiment [2] (setting [6]) and 9140 in experiment [2] (setting [7]). Also, in experiment [3], the z-score is -0.225 (inactive).

Regarding `CCC(=O)NC1Cc2ccccc2C(c2ccccc2)C1` (centres undefined), the remaining activity in experiment [1] is 124% (inactive). Besides, the fold change is 1.02 (inactive) in experiment [2] (setting [4]) and 1.01 in experiment [2] (setting [5]). The cell count amounted to 8500 in experiment [2] (setting [6]) and 8340 in experiment [2] (setting [7]). Moreover, the z-score in experiment [3] is 0.46 (inactive).

On to `Cc1cc2nc3c(=O)[nH]c(=O)nc-3n(C)c2cc1C=O`, for which the remaining activity in experiment [1] was 110% (inactive). For the same molecule, the fold change in experiment [2] (setting [4]) is 1.04 (inactive); in experiment [2] (setting [5]), 1.31. The values for the cell count in experiment [2] (setting [6]) and in experiment [2] (setting [7]) were 8790 and 8430, respectively. The z-score in experiment [3] was -0.69 (inactive).

Consider `CC[C@@H](C)[C@H]1O[C@]2(CC[C@@H]1C)C[C@@H]1C[C@@H](C/C=C(\C)[C@@H](O[C@H]3C[C@H](OC)[C@@H](O[C@H]4C[C@H](OC)[C@@H](O)[C@H](C)O4)[C@H](C)O3)[C@@H](C)/C=C/C=C3\CO[C@@H]4[C@H](O)C(C)=CC(C(=O)O1)[C@]34O)O2` (some centres undefined) (tested in a mixture with another compound), for which, in experiment [1], the remaining activity was 124% (inactive). For the same molecule, the figures for the fold change in experiment [2] (setting [4]) and in experiment [2] (setting [5]) were 0.987 (inactive) and 1.53, respectively. Further, the values for the cell count in experiment [2] (setting [6]) and in experiment [2] (setting [7]) were 507 and 514, respectively. Also, the z-score in experiment [3] was -1.04 (inactive).

As to `CCc1cc2c(c(CC)n1)CCC(=O)N2Cc1ccc(-c2ccccc2-c2nn[nH]n2)cc1`, the remaining activity in experiment [1] is 89.1% (inactive). Besides, the values for the fold change in experiment [2] (setting [4]) and in experiment [2] (setting [5]) were 0.902 (inactive) and 0.831, respectively. Moreover, the cell count in experiment [2] (setting [6]) came out at 8410; in experiment [2] (setting [7]) it was 9320. In experiment [3], the z-score is 1.93 (inactive).

On to `C[C@@H](CN1CCC(n2c(=O)[nH]c3cc(Cl)ccc32)CC1)NC(=O)c1ccc2ccccc2c1`, for which the remaining activity in experiment [1] is 106% (inactive). In addition, the fold change in experiment [2] (setting [4]) is 1.11 (inactive); in experiment [2] (setting [5]), 0.89. The cell count in experiment [2] (setting [6]) came to 3940; in experiment [2] (setting [7]) it was 3560. The z-score in experiment [3] is -1.04 (inactive).
